Measured values from PubChem BioAssay (EPA / NIEHS).
Several values for one entry are separate records, joined by “and”; a condition that tells them apart may be missing. Equal entries are not always repeated. Results filed as inconclusive are left out. The source holds several records for some structures; these can differ, active in one and inactive in another. Activity calls are given as the source filed them. The calls were made as follows, unless noted: active = hit-call score of the fitted dose curve at least 0.9, where 1 is the maximum; inactive = score below 0.9.

System: not listed separately
Assay: CCTE_Mundy_HCI_hN2_NOG_NeuriteLength: CCTE's Neurite Outgrowth Assay in human hN2 cells for Neurite Length, Mundy Lab (AID 2284220; active = hit-call score of the fitted dose curve at least 0.9, where 1 is the maximum)
Settings: not given
Procedure, shortened: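 Using βIII-tubulin immunofluorescence and Hoechst nuclear counterstain, this component quantifies neurite length in hNP1-derived neurons.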

Compound | outcome | AC50
NC(=O)N1c2ccccc2C=Cc2ccccc21 | inactive | 
NNC(=O)c1ccncc1 | inactive | 
COc1cc2c(c(OC)c1OC)-c1ccc(OC)c(=O)cc1[C@@H](NC(C)=O)CC2 |  | 0.00931 µM (active)
CCCC(CCC)C(=O)O | inactive | 
OC(Cn1cncn1)(Cn1cncn1)c1ccc(F)cc1F | inactive | 

System: not listed separately
Assay: CCTE_Mundy_HCI_hN2_NOG_NeuronCount: CCTE's Neurite Outgrowth Assay in human hN2 cells for Neuron Count, Mundy Lab (AID 2284221; active = hit-call score of the fitted dose curve at least 0.9, where 1 is the maximum)
Settings: not given
Procedure, shortened: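 Read-out is the number of betaIII-tubulin-positive neurons imaged by automated high-content analysis, with DMSO as negative control.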

Compound | outcome | AC50
NC(=O)N1c2ccccc2C=Cc2ccccc21 | inactive | 
COc1cc2c(c(OC)c1OC)-c1ccc(OC)c(=O)cc1[C@@H](NC(C)=O)CC2 |  | 0.0262 µM (active)
CCCC(CCC)C(=O)O | inactive | 

System: not listed separately
Assay: CCTE_Mundy_HCI_Cortical_Synap_Neur_Matur_NeuriteCount: CCTE's Synaptogenesis and Neurite Maturation Assay in rat cortical cells for Neurite Count, Mundy Lab (AID 2284222);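 as to outcome: exposure from day 7 to day 12 in vitro with readout at day 12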
Settings: not given
Procedure, shortened: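 Rat cortical neurons, 96-well; AraC DIV 5; chemical + media change DIV 7; end DIV 12. Fix PFA/Hoechst, anti-MAP2 + anti-synaptophysin IF. HCI neurite count vs DMSO baseline.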

Compound | outcome | AC50
NC(=O)N1c2ccccc2C=Cc2ccccc21 | inactive | 
NNC(=O)c1ccncc1 | inactive | 
C[C@]12C=CC(=O)C=C1CC[C@H]1[C@@H]3C[C@@H](O)[C@](O)(C(=O)CO)[C@@]3(C)C[C@H](O)[C@@]12F |  | 18.8 µM (active)
COc1cc2c(c(OC)c1OC)-c1ccc(OC)c(=O)cc1[C@@H](NC(C)=O)CC2 |  | 0.44 µM (active)
c1ccc2cc3ccccc3cc2c1 | inactive | 
Cn1cc[nH]c1=S | inactive | 
Nc1ccn([C@@H]2O[C@H](CO)[C@@H](O)[C@@H]2O)c(=O)n1 |  | 12.6 µM (active) and 15 µM (active)
CCCC(CCC)C(=O)O | inactive | 
OC(Cn1cncn1)(Cn1cncn1)c1ccc(F)cc1F | inactive | 

System: not listed separately
Assay: CCTE_Mundy_HCI_Cortical_Synap_Neur_Matur_CellBodySpotCount: CCTE's Synaptogenesis and Neurite Maturation Assay in rat cortical cells for Cell Body Spot Count, Mundy Lab (AID 2284223)
Settings: not given
Procedure, shortened: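 Synapse number at neuronal cell bodies was quantified as synaptophysin puncta per neuron in rat cortical cultures exposed from DIV 7 to DIV 12. Values were normalised to DMSO.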

Compound | outcome | AC50
NC(=O)N1c2ccccc2C=Cc2ccccc21 | inactive | 
NNC(=O)c1ccncc1 | inactive | 
C[C@]12C=CC(=O)C=C1CC[C@H]1[C@@H]3C[C@@H](O)[C@](O)(C(=O)CO)[C@@]3(C)C[C@H](O)[C@@]12F |  | 15 µM (active)
COc1cc2c(c(OC)c1OC)-c1ccc(OC)c(=O)cc1[C@@H](NC(C)=O)CC2 |  | 0.0427 µM (active)
c1ccc2cc3ccccc3cc2c1 | inactive | 
Cn1cc[nH]c1=S | inactive | 
Nc1ccn([C@@H]2O[C@H](CO)[C@@H](O)[C@@H]2O)c(=O)n1 | inactive | 11.7 µM (active)
CCCC(CCC)C(=O)O | inactive | 
OC(Cn1cncn1)(Cn1cncn1)c1ccc(F)cc1F | inactive | 

System: not listed separately
Assay: CCTE_Mundy_HCI_hNP1_Pro_ResponderAvgInten: CCTE's Proliferation Assay in human neuroprogenitor cells, Mundy Lab (AID 2284224; active = hit-call score of the fitted dose curve at least 0.9, where 1 is the maximum;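 also: human neural progenitor cells hNP1 derived from WA09 embryonic stem cells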)
Settings: not given
Procedure, shortened: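 Human neuroprogenitors (hNP1, WA09 lineage) receive test chemical after 40 to 44 hours of attachment. A four-hour BrdU pulse begins twenty hours later, followed by fixation and high content imaging; signal is referenced to DMSO controls.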

Compound | outcome | AC50
C[C@]12C=CC(=O)C=C1CC[C@H]1[C@@H]3C[C@@H](O)[C@](O)(C(=O)CO)[C@@]3(C)C[C@H](O)[C@@]12F | inactive | 
FC(F)(F)C(F)(F)C(F)(F)C(F)(F)C(F)(F)C(F)(F)I | inactive | 
Nc1ccn([C@@H]2O[C@H](CO)[C@@H](O)[C@@H]2O)c(=O)n1 |  | 9.56 nM (active) and 3.83 nM (active)

Read-out: not listed separately
Assay: BSK_BT_PBMCCytotoxicity: PBMC Cytotoxicity Assessment in the BioMAP Diversity Plus: BT Assay (AID 2284225);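 also: PBMC viability measured by Alamar Blue dye reduction fluorescence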
Settings: primary human B cells with PBMC
Procedure, shortened: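 Viability by Alamar Blue reduction (6 h, ex/em 546/580 nm) after 90 h culture of SEB/TSST-1-activated PBMC (20 ng/mL each) given compound 1 h before activation. DMSO served as baseline for curve fitting.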

Compound | outcome
OCc1c[nH]c2ccccc12 | inactive
NCC(F)(F)C(F)(F)C(F)(F)C(F)(F)F | inactive
FC(F)=C(F)C(F)(F)C(F)(F)C(F)(F)C(F)(F)C(F)(F)C(F)(F)F | inactive
Cc1cccc(O)c1C | inactive
O=C(Cl)C(F)(F)C(F)(F)C(F)(F)C(=O)Cl | inactive
OCCC(F)(F)C(F)(F)C(F)(F)C(F)(F)F | inactive
FC(F)(F)C(F)(F)C(F)(F)C(F)(F)C(F)(F)C(F)(F)I | inactive
O=S(=O)(O)CCC(F)(F)C(F)(F)C(F)(F)C(F)(F)C(F)(F)C(F)(F)F | inactive
OC(O)(C(F)C(O)(O)C(F)(F)F)C(F)(F)F | inactive
S=P(N1CC1)(N1CC1)N1CC1 | inactive
FC(F)C(F)(F)COCC1CO1 (centres undefined) | inactive
FC(F)(F)COC(OCC(F)(F)F)OCC(F)(F)F | inactive
C[Si](C)(C)C(F)(F)C(F)(F)C(F)(F)F | inactive

Read-out: Interleukin 6 (IL6), IL6 (gene 3569)
Assay: BSK_BT_xIL6: BioMAP Diversity Plus: BT Assay for Interleukin 6 (IL6) Biomarker Activity (AID 2284228)
Settings: primary human B cells with PBMC
Procedure, shortened: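 Chemical added to human B cell/PBMC co-culture → 24 h → supernatant IL-6 by Luminex xMAP → fit vs DMSO baseline, upward direction.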

Compound | AC50 | outcome
OCc1c[nH]c2ccccc12 | 3.97 µM (active) | 
NCC(F)(F)C(F)(F)C(F)(F)C(F)(F)F |  | inactive
FC(F)=C(F)C(F)(F)C(F)(F)C(F)(F)C(F)(F)C(F)(F)C(F)(F)F |  | inactive
Cc1cccc(O)c1C |  | inactive
O=C(Cl)C(F)(F)C(F)(F)C(F)(F)C(=O)Cl |  | inactive
OCCC(F)(F)C(F)(F)C(F)(F)C(F)(F)F |  | inactive
FC(F)(F)C(F)(F)C(F)(F)C(F)(F)C(F)(F)C(F)(F)I |  | inactive
O=S(=O)(O)CCC(F)(F)C(F)(F)C(F)(F)C(F)(F)C(F)(F)C(F)(F)F |  | inactive
OC(O)(C(F)C(O)(O)C(F)(F)F)C(F)(F)F | 53.3 µM (active) and 52 µM (active) | 
S=P(N1CC1)(N1CC1)N1CC1 |  | inactive
FC(F)C(F)(F)COCC1CO1 (centres undefined) |  | inactive
FC(F)(F)COC(OCC(F)(F)F)OCC(F)(F)F |  | inactive
C[Si](C)(C)C(F)(F)C(F)(F)C(F)(F)F |  | inactive

Read-out: Interleukin 17A (IL17A), IL17A (gene 3605)
Assay: BSK_BT_xIL17A: BioMAP Diversity Plus: BT Assay for Interleukin 17A (IL17A) Biomarker Activity (AID 2284229)
Settings: primary human B cells with PBMC
Procedure, shortened: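 Chemicals were added to a human B cell and PBMC co-culture. After 24 h, secreted IL-17A was measured with Luminex xMAP. Curves were fitted in the positive direction, with DMSO wells as baseline.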

Compound | outcome
OCc1c[nH]c2ccccc12 | inactive
NCC(F)(F)C(F)(F)C(F)(F)C(F)(F)F | inactive
FC(F)=C(F)C(F)(F)C(F)(F)C(F)(F)C(F)(F)C(F)(F)C(F)(F)F | inactive
Cc1cccc(O)c1C | inactive
O=C(Cl)C(F)(F)C(F)(F)C(F)(F)C(=O)Cl | inactive
OCCC(F)(F)C(F)(F)C(F)(F)C(F)(F)F | inactive
FC(F)(F)C(F)(F)C(F)(F)C(F)(F)C(F)(F)C(F)(F)I | inactive
O=S(=O)(O)CCC(F)(F)C(F)(F)C(F)(F)C(F)(F)C(F)(F)C(F)(F)F | inactive
OC(O)(C(F)C(O)(O)C(F)(F)F)C(F)(F)F | inactive
S=P(N1CC1)(N1CC1)N1CC1 | inactive
FC(F)C(F)(F)COCC1CO1 (centres undefined) | inactive
FC(F)(F)COC(OCC(F)(F)F)OCC(F)(F)F | inactive
C[Si](C)(C)C(F)(F)C(F)(F)C(F)(F)F | inactive
